These results are taken from PubChem BioAssay (Tox21).

Assay [1] is described as follows: A CellTox Green Cytotoxicity Assay to monitor cytotoxicity in HEK293 cells - 32 hour (AID 1224881). Further: nearly all actives have a fitted effect of over 40% in size. Further: potency means the concentration at half of the fitted maximal effect. The essentials:
(§1)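 Cytotoxicity was tracked continuously in HEK293 cells by a DNA-binding dye excluded from viable cells. Compounds were transferred in DMSO 5 h after seeding; fluorescence was recorded at intervals up to 40 h.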

Assay [2] can be described thus: A CellTox Green Cytotoxicity Assay to monitor cytotoxicity in HepG2 cells - 0 hour (AID 1224882). Further: nearly all actives have a fitted effect of over 35% in size. The procedure, abridged:
(§2)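 Real-time, homogeneous cytotoxicity readout: dead-cell DNA staining by CellTox Green in HepG2 monolayers, fluorescence measured at timed intervals up to 40 h of continuous compound exposure.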

A short description of assay [3]: A CellTox Green Cytotoxicity Assay to monitor cytotoxicity in HepG2 cells - 32 hour (AID 1224883). Further: nearly all actives have a fitted effect of over 50% in size. Further: potency means the concentration at half of the fitted maximal effect. The procedure, abridged: as §2
Assay [4] in a line: A CellTox Green Cytotoxicity Assay to monitor cytotoxicity in HEK293 cells - 8 hour (AID 1224884). Further: nearly all actives have a fitted effect of over 35% in size. Further: potency means the concentration at half of the fitted maximal effect. The procedure, abridged: as §1
Assay [5] is described as follows: qHTS RealTime-Glo MT Cell Viability Assay in HepG2 cells - 16 hour (AID 1224885). Further: nearly all actives have a fitted effect of over 50% in size. Further: potency means the concentration at half of the fitted maximal effect. The essentials: (§3)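 Compound treatment began 5 h after plating HepG2 cells (600/well) with NanoLuc luciferase and prosubstrate. Plates stayed at 37 C for 40 h; luminescence was captured at six time points, 0 h through 40 h.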
The nature of assay [6]: A CellTox Green Cytotoxicity Assay to monitor cytotoxicity in HEK293 cells - 16 hour (AID 1224888). Further: nearly all actives have a fitted effect of over 35% in size. Further: potency means the concentration at half of the fitted maximal effect. The procedure, abridged:
as §1

Assay [7] can be described thus: qHTS RealTime-Glo MT Cell Viability Assay in HepG2 cells - 0 hour (AID 1224889). Further: nearly all actives have a fitted effect of over 50% in size. Further: potency means the concentration at half of the fitted maximal effect. The essentials:
as §3
On the technique in general: Quantitative high-throughput screening tests each substance at several concentrations.

The nature of assay [8]: A CellTox Green Cytotoxicity Assay to monitor cytotoxicity in HepG2 cells - 8 hour (AID 1224890). Further: nearly all actives have a fitted effect of over 45% in size. Further: potency means the concentration at half of the fitted maximal effect. The essentials:
as §2

Assay [9] can be described thus: qHTS RealTime-Glo MT Cell Viability Assay in HEK293 cells - 24 hour (AID 1224886). Further: nearly all actives have a fitted effect of over 50% in size. Further: potency means the concentration at half of the fitted maximal effect. The essentials:
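Quantitative high-throughput screen of the Tox21 10K library in HEK293: cells and RealTime-Glo reagents plated together, compound added at 5 h, luminescence monitored through 40 h at 37 C.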

Assay [10] is described as follows: qHTS RealTime-Glo MT Cell Viability Assay in HEK293 cells - 8 hour (AID 1224887). Further: nearly all actives have a fitted effect of over 50% in size. Further: potency means the concentration at half of the fitted maximal effect. The procedure, abridged:
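Nonlytic bioluminescent viability monitoring. HEK293 at 600 cells/well with reagent; 5 h settle; compound transfer by pintool; plates held at 37 C and read at set time points.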

Values without a mark were called inactive. Records with an inconclusive call do not appear. Activity calls are given as the source filed them. The call rests on the fitted dose curve; in most records, active means well fitted curve in the direction sought with a large enough effect in the repeat runs; inconclusive means weak or mixed curves; inactive means no such curve, though single readings can be large; an effect the other way counts as inactive or inconclusive.

In the case of `O=C1C[C@@H]2OCC=C3CN4CC[C@]56c7ccccc7N1[C@H]5[C@H]2[C@H]3C[C@H]46`, the Potency entry in assay [1], in assay [2], in assay [3], in assay [4], in [5] and in assay [6] was “inactive” in each case. Moreover, the Potency result in assay [7] and in assay [8] was “inactive” each time.

Take `CC1CCCC1`: the Potency entry in assay [1], in assay [2], in assay [3], in assay [4], in assay [5] and in [9] was “inactive” in each case. Further, the Potency entry in assay [10], in assay [6] and in assay [8] was “inactive” in each case.

Consider `ClCBr`, for which the Potency result in assay [1], in [2], in assay [3], in assay [4], in assay [5] and in [9] was “inactive” throughout. The Potency entry in assay [10], in assay [6] and in assay [8] was “inactive” each time.

Take `CC(C)(C)c1ccc(OP(=O)(Oc2ccccc2)Oc2ccccc2)cc1`: the Potency entry in assay [1], in [2], in assay [3], in assay [4], in [5] and in [6] was “inactive” each time. In addition, the Potency result in assay [7] and in [8] was “inactive” in each case.

Regarding `CN1CCc2cc(Cl)c(O)cc2[C@H]2c3ccccc3CC[C@@H]21`, the Potency result in assay [1], in assay [2], in assay [3], in assay [4], in [5] and in [10] was “inactive” each time. Moreover, the Potency entry in assay [6] and in [8] was “inactive” each time.

Turning to `CC(C)=CCN1CC[C@@]2(C)c3cc(O)ccc3C[C@@H]1[C@@H]2C`, the Potency entry in [1], in assay [2], in assay [3], in assay [4], in assay [5] and in assay [10] was “inactive” each time. The Potency result in [6], in [7] and in assay [8] was “inactive” throughout.

Take `ClSC(Cl)(Cl)Cl`: the Potency entry in [1], in [2], in assay [3], in assay [4], in [5] and in assay [9] was “inactive” each time. The Potency entry in assay [10], in assay [6] and in assay [8] was “inactive” in each case.

As for `CC(C)N(C(=O)SC/C(Cl)=C/Cl)C(C)C`, the Potency in [1] is 39.2 µM (active). The Potency entry in [2], in [3], in assay [4], in assay [5], in assay [9] and in [6] was “inactive” throughout. Moreover, the Potency entry in assay [7] and in [8] was “inactive” in each case.

Take `CN1C(=O)[C@@H](NC(=O)c2cc3ccccc3[nH]2)N=C(c2ccccc2)c2ccccc21`: the Potency entry in [1], in [2], in [3], in assay [4], in [9] and in assay [10] was “inactive” throughout. Further, the Potency result in assay [6], in assay [7] and in [8] was “inactive” in each case.

For `CC(=O)[O-].CC(=O)[O-].O.O.O.[Pb+2]`, the Potency entry in [1], in [2], in [3], in assay [4], in [5] and in [10] was “inactive” each time. Also, the Potency result in assay [6], in assay [7] and in assay [8] was “inactive” each time.

With `COP(=S)(OC)Oc1nc(Cl)c(Cl)cc1Cl`, the Potency result in assay [1], in [2], in assay [3], in assay [4], in assay [5] and in [9] was “inactive” in each case. Besides, the Potency entry in assay [6] and in [8] was “inactive” throughout.

Take `c1ccc2c(c1)cc1ccc3cccc4ccc2c1c34`: the Potency entry in [1], in [2], in assay [4], in assay [5] and in assay [6] was “inactive” in each case. The Potency in [3] is 7.05 µM (active).

For `CC(=O)[O][Pb]([c]1ccccc1)([c]1ccccc1)[c]1ccccc1`, the Potency in [1] is 3.09 µM (active); in assay [3], 0.871 µM (active); in assay [4], 11 µM (active); in [5], 1.55 µM (active); in [9], 0.436 µM (active); in [10] it was 3.47 µM (active). The figures for the Potency in assay [6] and in [8] were 4.9 µM (active) and 3.89 µM (active), respectively. Also, in assay [2], the Potency result is “inactive”.

For the molecule `O.O.O.O.O.O.O.O=S(=O)([O-])[O-].[Co+2]`, the Potency entry in assay [1], in assay [2], in assay [3], in [4], in assay [5] and in assay [9] was “inactive” throughout. The Potency result in assay [10], in [6] and in assay [8] was “inactive” throughout.

In the case of `Cc1cc2c3c(c1)C(c1ccccc1)=N[C@@H](NC(=O)c1ccncc1)C(=O)N3CC2`, the Potency result in assay [1], in [2], in [3], in [4], in assay [5] and in assay [9] was “inactive” throughout. In addition, the Potency result in assay [10], in [6] and in [8] was “inactive” throughout.

With `CC(C)c1c(CN(C)C(C)Cc2ccccc2)n(C)n(-c2ccccc2)c1=O` (centres undefined), the Potency result in assay [1], in [2], in assay [3], in assay [4], in assay [5] and in [6] was “inactive” each time. Besides, in assay [8], the Potency entry is “inactive”.

Consider `CC(C)Br`, for which the Potency result in assay [1], in assay [2], in assay [3], in assay [4], in assay [5] and in assay [9] was “inactive” each time. Besides, the Potency entry in assay [6] was “inactive”.

As to `N#CC(C#N)=NNc1cccc(Cl)c1`, the Potency result in [1], in assay [2], in assay [4], in assay [10], in assay [6] and in assay [8] was “inactive” in each case. Also, the Potency in [3] was 13.8 µM (active); in assay [9], 5.49 µM (active); in assay [7] it was 24.5 µM (active).

As for `[Cl][Hg][c]1ccccc1`, the Potency in [1] was 2.19 µM (active); in assay [3], 2.45 µM (active); in assay [5] it was 2.75 µM (active); in [9], 1.23 µM (active); in assay [10], 1.95 µM (active); in assay [8] it was 3.09 µM (active). The Potency result in [2], in assay [4] and in [6] was “inactive” in each case.

As for `S=C=Nc1ccccc1`, the Potency entry in assay [1], in [2], in assay [3], in [4], in assay [5] and in assay [9] was “inactive” throughout. Moreover, the Potency entry in assay [10], in assay [6] and in [8] was “inactive” in each case.

As for `BrCCCBr`, the Potency result in [1], in assay [2], in assay [3], in assay [4], in assay [5] and in [9] was “inactive” in each case. The Potency entry in assay [10], in assay [6] and in assay [8] was “inactive” each time.

Take `CC(C)[C@@H](Nc1ccc(C(F)(F)F)cc1Cl)C(=O)OC(C#N)c1cccc(Oc2ccccc2)c1` (some centres undefined): the Potency entry in assay [1], in assay [2], in assay [3], in assay [4], in assay [5] and in assay [9] was “inactive” throughout. Besides, the Potency result in assay [6], in assay [7] and in [8] was “inactive” each time.

Take `CCOP(=O)(OCC)Oc1cc(C)nc(C(C)C)n1`: the Potency result in [1], in assay [2], in [3], in assay [4], in assay [5] and in [9] was “inactive” throughout. Moreover, the Potency result in [10], in assay [6] and in [8] was “inactive” in each case.

Regarding `CSC(=O)c1c(C(F)F)nc(C(F)(F)F)c(C(=O)SC)c1CC(C)C`, the Potency entry in assay [1], in assay [2], in [3], in [4], in assay [5] and in [10] was “inactive” throughout. Besides, the Potency result in [6], in assay [7] and in assay [8] was “inactive” each time.

On to `Nc1nc(N)nc(Cl)n1`, for which the Potency entry in assay [1], in assay [2], in assay [3], in assay [4], in assay [5] and in assay [9] was “inactive” each time. The Potency result in assay [10], in assay [6] and in assay [8] was “inactive” throughout.
